We go through 34 substances from paper PMC5795388.

What all share (test): cross-link between two proteins; cross-linking mass spectrometry
The target of test [1] is NADH dehydrogenase [ubiquinone] 1 beta subcomplex subunit 10 (UniProt Q9DCS9).
Test [2] has as its target NADH-ubiquinone oxidoreductase 75 kDa subunit, mitochondrial (UniProt Q91VD9).
The target of test [3] is Apoptosis-inducing factor 1, mitochondrial (UniProt Q9Z0X1).
Test [4] has as its target Dihydrolipoyllysine-residue succinyltransferase component of 2-oxoglutarate dehydrogenase complex, mitochondrial (UniProt Q9D2G2).
Test [5] concerns the target Mitochondrial fission regulator 1-like (UniProt Q9CWE0).
Test [6] addresses ATP synthase peripheral stalk subunit d, mitochondrial (UniProt Q9DCX2).
The target of test [7] is Cytochrome c oxidase subunit 6C (UniProt Q9CPQ1).
The target in test [8] is Mitochondrial import inner membrane translocase subunit TIM14 (UniProt Q9CQV7).
Test [9] concerns the target Cytochrome b-c1 complex subunit 1, mitochondrial (UniProt Q9CZ13).
Test [10] concerns the target Mitochondrial import inner membrane translocase subunit Tim9 (UniProt Q9WV98).
For test [11], the target named is Cytochrome b-c1 complex subunit 7 (UniProt Q9D855).
Test [12] concerns the target 2-oxoglutarate dehydrogenase complex component E1 (UniProt Q60597).
Test [13] addresses NADH dehydrogenase [ubiquinone] 1 alpha subcomplex subunit 9, mitochondrial (UniProt Q9DC69).
For test [14], the target named is Double-stranded RNA-binding protein Staufen homolog 1 (UniProt Q9Z108).
The target in test [15] is Cytochrome b-c1 complex subunit 9 (UniProt Q8R1I1).
For test [16], the target named is Cytochrome c oxidase subunit FA4 (UniProt Q62425).
The target of test [17] is Isocitrate dehydrogenase [NAD] subunit alpha, mitochondrial (UniProt Q9D6R2).
In test [18] the target is MICOS complex subunit Mic19 (UniProt Q9CRB9).
The target in test [19] is MICOS complex subunit Mic60 (UniProt Q8CAQ8).
Test [20] has as its target NADH dehydrogenase [ubiquinone] 1 alpha subcomplex subunit 13 (UniProt Q9ERS2).
The target of test [21] is Succinate dehydrogenase [ubiquinone] iron-sulfur subunit, mitochondrial (UniProt Q9CQA3).
For test [22], the target named is Methylmalonic aciduria type A homolog, mitochondrial (UniProt Q8C7H1).
Test [23] has as its target NADH dehydrogenase [ubiquinone] 1 beta subcomplex subunit 8, mitochondrial (UniProt Q9D6J5).
The target of test [24] is ATP synthase F(0) complex subunit g, mitochondrial (UniProt Q9CPQ8).
Test [25] has as its target ATP synthase peripheral stalk subunit OSCP, mitochondrial (UniProt Q9DB20).
Test [26] has as its target Cytochrome b-c1 complex subunit 6, mitochondrial (UniProt P99028).
Test [27] has as its target Cytochrome c oxidase subunit 7B, mitochondrial (UniProt P56393).
Test [28] deals with Dynamin-like GTPase OPA1, mitochondrial (UniProt P58281).
A further test addresses Protein FAM162A (UniProt Q9D6U8).
For test [29], the target named is Cytochrome b-c1 complex subunit 8 (UniProt Q9CQ69).
Another test concerns the target ADP/ATP translocase 1 (UniProt P48962).
Test [30] concerns the target FAST kinase domain-containing protein 2, mitochondrial (UniProt Q922E6).
For test [31], the target named is Methylglutaconyl-CoA hydratase, mitochondrial (UniProt Q9JLZ3).
For test [32], the target named is NADH dehydrogenase [ubiquinone] flavoprotein 1, mitochondrial (UniProt Q91YT0).
For test [33], the target named is Cytochrome b-c1 complex subunit 2, mitochondrial (UniProt Q9DB77).
The target of test [34] is Heat shock protein 75 kDa, mitochondrial (UniProt Q9CQN1).
Test [35] addresses DnaJ homolog subfamily C member 11 (UniProt Q5U458).
Test [36] has as its target MICOS complex subunit Mic26 (UniProt Q9DCZ4).
For test [37], the target named is ATP synthase peripheral stalk subunit F6, mitochondrial (UniProt P97450).
Test [38] concerns the target Cytochrome b-c1 complex subunit Rieske, mitochondrial (UniProt Q9CR68).
The target in test [39] is Cytochrome c1, heme protein, mitochondrial (UniProt Q9D0M3).

Cytochrome c oxidase subunit 6C, sequence (Q9CPQ1 whole entry): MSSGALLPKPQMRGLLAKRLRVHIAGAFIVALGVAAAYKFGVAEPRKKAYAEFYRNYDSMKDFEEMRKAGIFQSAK
Cytochrome b-c1 complex subunit 1, mitochondrial, sequence (Q9CZ13 whole entry, one chain of several): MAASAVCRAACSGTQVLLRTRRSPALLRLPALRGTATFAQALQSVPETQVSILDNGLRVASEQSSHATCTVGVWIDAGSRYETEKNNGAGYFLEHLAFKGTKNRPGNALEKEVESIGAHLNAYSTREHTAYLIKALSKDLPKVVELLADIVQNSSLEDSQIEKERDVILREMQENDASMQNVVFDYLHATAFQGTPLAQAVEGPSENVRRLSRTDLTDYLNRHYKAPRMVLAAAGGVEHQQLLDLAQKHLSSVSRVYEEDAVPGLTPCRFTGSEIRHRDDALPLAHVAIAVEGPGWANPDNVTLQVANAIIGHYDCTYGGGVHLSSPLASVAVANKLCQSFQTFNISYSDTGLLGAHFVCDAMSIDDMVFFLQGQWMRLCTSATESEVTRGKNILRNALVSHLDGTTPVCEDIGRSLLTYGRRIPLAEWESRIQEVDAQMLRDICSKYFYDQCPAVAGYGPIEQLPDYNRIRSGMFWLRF
NADH dehydrogenase [ubiquinone] 1 beta subcomplex subunit 10, sequence (Q9DCS9 whole entry, one chain of several): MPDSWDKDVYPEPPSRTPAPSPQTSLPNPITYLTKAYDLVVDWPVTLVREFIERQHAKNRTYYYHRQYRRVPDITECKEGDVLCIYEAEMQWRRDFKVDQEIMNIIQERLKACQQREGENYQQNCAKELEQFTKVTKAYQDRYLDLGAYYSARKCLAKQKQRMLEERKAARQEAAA
ATP synthase peripheral stalk subunit d, mitochondrial, sequence (Q9DCX2 whole entry): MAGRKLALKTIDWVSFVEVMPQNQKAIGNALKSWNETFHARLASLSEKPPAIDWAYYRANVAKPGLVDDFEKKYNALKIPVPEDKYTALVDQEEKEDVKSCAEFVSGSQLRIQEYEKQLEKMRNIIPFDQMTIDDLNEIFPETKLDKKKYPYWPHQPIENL
Protein FAM162A, sequence (Q9D6U8 whole entry): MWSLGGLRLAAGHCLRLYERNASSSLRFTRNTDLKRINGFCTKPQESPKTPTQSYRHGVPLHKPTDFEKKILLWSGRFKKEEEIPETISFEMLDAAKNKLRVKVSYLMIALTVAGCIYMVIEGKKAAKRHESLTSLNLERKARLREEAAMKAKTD
Cytochrome b-c1 complex subunit 6, mitochondrial, sequence (P99028 whole entry, one chain of several): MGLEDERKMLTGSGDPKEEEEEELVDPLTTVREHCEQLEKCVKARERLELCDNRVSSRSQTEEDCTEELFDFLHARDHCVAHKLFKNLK
Dihydrolipoyllysine-residue succinyltransferase component of 2-oxoglutarate dehydrogenase complex, mitochondrial, sequence (Q9D2G2 whole entry, one chain of several): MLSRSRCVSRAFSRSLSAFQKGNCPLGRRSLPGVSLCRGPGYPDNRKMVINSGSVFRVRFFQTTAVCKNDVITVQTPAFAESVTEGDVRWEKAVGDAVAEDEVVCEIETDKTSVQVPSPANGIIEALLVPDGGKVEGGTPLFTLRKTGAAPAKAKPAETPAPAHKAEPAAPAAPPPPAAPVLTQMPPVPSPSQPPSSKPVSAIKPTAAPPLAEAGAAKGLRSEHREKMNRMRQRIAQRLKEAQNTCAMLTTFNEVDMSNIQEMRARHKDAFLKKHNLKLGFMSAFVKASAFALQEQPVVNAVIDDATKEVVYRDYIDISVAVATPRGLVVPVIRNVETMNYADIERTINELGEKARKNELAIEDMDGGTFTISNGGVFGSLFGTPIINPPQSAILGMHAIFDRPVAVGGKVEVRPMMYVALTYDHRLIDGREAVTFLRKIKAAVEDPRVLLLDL
Cytochrome c oxidase subunit 7B, mitochondrial, sequence (P56393 whole entry): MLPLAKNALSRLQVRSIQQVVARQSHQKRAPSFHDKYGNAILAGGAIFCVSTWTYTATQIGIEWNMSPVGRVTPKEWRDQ
Cytochrome c oxidase subunit FA4, sequence (Q62425 whole entry): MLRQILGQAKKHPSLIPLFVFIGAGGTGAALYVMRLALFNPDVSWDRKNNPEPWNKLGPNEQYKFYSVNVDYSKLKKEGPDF
Double-stranded RNA-binding protein Staufen homolog 1, sequence (Q9Z108 whole entry): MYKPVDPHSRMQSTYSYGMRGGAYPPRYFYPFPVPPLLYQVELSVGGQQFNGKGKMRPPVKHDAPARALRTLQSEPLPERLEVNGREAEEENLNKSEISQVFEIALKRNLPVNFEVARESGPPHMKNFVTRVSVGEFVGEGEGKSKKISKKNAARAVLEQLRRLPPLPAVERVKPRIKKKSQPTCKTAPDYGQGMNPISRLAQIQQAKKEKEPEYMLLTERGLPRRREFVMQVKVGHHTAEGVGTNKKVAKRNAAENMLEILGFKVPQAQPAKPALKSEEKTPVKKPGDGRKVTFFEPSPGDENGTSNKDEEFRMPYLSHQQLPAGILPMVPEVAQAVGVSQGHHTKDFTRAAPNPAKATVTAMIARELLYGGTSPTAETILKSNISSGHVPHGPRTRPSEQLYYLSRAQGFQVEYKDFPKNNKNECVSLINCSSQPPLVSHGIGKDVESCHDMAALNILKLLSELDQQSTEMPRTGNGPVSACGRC
MICOS complex subunit Mic19, sequence (Q9CRB9 whole entry, one chain of several): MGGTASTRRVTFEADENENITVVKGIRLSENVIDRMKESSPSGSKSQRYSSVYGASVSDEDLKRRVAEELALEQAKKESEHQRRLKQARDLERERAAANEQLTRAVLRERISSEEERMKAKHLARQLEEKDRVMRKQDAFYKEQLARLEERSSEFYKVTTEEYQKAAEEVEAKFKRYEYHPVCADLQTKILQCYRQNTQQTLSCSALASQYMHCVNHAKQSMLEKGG
2-oxoglutarate dehydrogenase complex component E1, sequence (Q60597 whole entry, one chain of several): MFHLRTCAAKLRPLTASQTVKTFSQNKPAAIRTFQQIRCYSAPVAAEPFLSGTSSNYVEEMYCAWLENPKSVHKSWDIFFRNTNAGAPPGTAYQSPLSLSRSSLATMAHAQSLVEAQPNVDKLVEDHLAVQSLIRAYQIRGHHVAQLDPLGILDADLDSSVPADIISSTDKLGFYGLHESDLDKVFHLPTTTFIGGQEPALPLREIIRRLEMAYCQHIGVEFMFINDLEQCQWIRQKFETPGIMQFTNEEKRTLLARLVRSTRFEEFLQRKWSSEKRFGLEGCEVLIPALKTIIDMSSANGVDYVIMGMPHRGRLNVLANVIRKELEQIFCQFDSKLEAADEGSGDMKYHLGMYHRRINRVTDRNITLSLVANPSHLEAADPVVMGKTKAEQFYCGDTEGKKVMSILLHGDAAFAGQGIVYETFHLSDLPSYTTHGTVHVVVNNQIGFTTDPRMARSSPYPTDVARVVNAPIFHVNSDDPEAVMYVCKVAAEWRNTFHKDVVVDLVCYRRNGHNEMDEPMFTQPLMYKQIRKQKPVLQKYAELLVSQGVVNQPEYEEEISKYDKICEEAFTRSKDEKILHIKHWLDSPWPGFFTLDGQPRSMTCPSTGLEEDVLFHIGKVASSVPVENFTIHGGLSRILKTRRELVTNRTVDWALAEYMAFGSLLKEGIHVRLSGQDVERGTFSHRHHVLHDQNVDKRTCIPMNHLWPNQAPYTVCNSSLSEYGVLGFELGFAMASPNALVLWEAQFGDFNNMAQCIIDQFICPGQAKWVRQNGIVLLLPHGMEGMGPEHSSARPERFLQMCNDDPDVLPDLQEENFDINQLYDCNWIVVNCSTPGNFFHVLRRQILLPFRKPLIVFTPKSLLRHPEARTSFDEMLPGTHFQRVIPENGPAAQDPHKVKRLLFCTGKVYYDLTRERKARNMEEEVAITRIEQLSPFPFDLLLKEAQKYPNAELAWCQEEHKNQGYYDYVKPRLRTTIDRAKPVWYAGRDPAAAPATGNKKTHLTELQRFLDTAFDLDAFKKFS
Cytochrome b-c1 complex subunit 9, sequence (Q8R1I1 whole entry, one chain of several): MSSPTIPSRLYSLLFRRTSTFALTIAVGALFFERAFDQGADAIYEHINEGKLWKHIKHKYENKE
Cytochrome b-c1 complex subunit Rieske, mitochondrial, sequence (Q9CR68 whole entry, one chain of several): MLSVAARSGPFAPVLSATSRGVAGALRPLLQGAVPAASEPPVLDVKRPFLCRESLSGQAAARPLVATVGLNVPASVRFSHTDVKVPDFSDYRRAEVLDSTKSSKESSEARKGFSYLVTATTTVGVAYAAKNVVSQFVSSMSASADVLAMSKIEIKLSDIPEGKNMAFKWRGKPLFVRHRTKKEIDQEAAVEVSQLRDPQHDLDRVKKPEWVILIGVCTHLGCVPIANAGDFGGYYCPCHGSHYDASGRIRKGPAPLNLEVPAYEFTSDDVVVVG
ATP synthase F(0) complex subunit g, mitochondrial, sequence (Q9CPQ8 whole entry, one chain of several): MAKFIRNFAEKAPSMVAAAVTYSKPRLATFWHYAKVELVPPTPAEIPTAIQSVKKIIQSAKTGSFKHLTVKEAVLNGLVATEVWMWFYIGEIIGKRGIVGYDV
Heat shock protein 75 kDa, mitochondrial, sequence (Q9CQN1 whole entry): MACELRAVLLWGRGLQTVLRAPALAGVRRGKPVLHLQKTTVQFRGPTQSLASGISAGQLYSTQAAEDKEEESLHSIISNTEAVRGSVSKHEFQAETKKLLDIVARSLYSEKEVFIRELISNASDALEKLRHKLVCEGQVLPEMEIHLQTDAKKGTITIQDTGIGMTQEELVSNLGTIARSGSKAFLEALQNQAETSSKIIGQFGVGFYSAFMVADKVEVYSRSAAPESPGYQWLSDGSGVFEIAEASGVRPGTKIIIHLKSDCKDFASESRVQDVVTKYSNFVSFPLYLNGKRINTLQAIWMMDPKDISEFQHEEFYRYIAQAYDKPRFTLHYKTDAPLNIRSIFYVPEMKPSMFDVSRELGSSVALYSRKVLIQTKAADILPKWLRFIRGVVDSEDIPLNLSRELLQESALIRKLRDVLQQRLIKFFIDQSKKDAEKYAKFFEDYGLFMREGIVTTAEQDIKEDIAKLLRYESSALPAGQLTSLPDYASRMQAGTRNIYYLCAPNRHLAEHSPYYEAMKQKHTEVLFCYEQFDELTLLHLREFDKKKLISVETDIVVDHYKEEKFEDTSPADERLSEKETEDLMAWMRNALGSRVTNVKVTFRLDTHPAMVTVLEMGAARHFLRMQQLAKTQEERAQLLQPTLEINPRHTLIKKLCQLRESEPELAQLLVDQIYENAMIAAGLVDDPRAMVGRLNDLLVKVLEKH
Cytochrome b-c1 complex subunit 7, sequence (Q9D855 whole entry, one chain of several): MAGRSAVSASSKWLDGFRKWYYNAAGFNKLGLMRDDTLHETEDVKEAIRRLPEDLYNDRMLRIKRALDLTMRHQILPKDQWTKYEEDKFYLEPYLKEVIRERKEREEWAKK

For “NADH dehydrogenase [ubiquinone] 1 beta subcomplex subunit 4, Q9CQC7”, in test [1], the “listed as a hit” value was “yes”.

Turning to “NADH dehydrogenase [ubiquinone] iron-sulfur protein 6, mitochondrial, P52503”, the “listed as a hit” value in test [2] was “yes”.

With “Cytochrome c oxidase subunit FA4, Q62425”, the “listed as a hit” value in test [3] is listed as “yes”.

“2-oxoglutarate dehydrogenase complex component E1, Q60597”: the “listed as a hit” value in test [4] was “yes”.

Turning to Mitochondrial Rho GTPase 1, Q8BG51, in test [5], the “listed as a hit” value is “yes”.

Turning to “ATP synthase F(0) complex subunit 8, P03930”, the “listed as a hit” value in test [6] is recorded as “yes”.

Consider Cytochrome c, somatic, P62897, for which the “listed as a hit” value in test [7] was “yes”.

Consider “Mitochondrial import inner membrane translocase subunit TIM16, Q9CQV1”, for which the “listed as a hit” value in test [8] is “yes”.

For “Trifunctional enzyme subunit alpha, mitochondrial, Q8BMS1”, the “listed as a hit” value in test [6] is “yes”.

Consider “Succinate dehydrogenase [ubiquinone] flavoprotein subunit, mitochondrial, Q8K2B3”, for which the “listed as a hit” value in test [9] is reported as “yes”.

Turning to “Mitochondrial import inner membrane translocase subunit Tim10, P62073”, in test [10], the “listed as a hit” value was “yes”.

Regarding Cytochrome b, P00158, the “listed as a hit” value in test [11] is reported as “yes”.

Take “Dihydrolipoyl dehydrogenase, mitochondrial, O08749”: the “listed as a hit” value in test [12] was “yes”.

As to “StAR-related lipid transfer protein 7, mitochondrial, Q8R1R3”, in [13], the “listed as a hit” value is given as “yes”.

As to “Acetyl-CoA acetyltransferase, mitochondrial, Q8QZT1”, the “listed as a hit” value in [14] is “yes”.

In the case of “Alpha-ketoglutarate dehydrogenase component 4, Q9CQX8”, the “listed as a hit” value in test [4] is listed as “yes”.

Turning to “Cytochrome c oxidase subunit 7B, mitochondrial, P56393”, the “listed as a hit” value in test [15] and in test [16] was “yes” throughout.

“Aspartate aminotransferase, mitochondrial, P05202”: the “listed as a hit” value in [9] and in test [17] was “yes” throughout.

Consider MICOS complex subunit Mic27, Q78IK4, for which the “listed as a hit” value in test [18] and in test [19] was “yes” in each case.

For the substance “NADH dehydrogenase [ubiquinone] 1 alpha subcomplex subunit 8, Q9DCJ5”, in test [20], the “listed as a hit” value is “yes”.

Consider “ATP synthase F(0) complex subunit g, mitochondrial, Q9CPQ8”, for which the “listed as a hit” value in test [21] is “yes”.

For the substance “Methylmalonyl-CoA mutase, mitochondrial, P16332”, the “listed as a hit” value in test [22] is “yes”.

For the substance “NADH dehydrogenase [ubiquinone] 1 beta subcomplex subunit 11, mitochondrial, O09111”, the “listed as a hit” value in test [23] is “yes”.

For the substance ADP/ATP translocase 1, P48962, the “listed as a hit” value in test [24], in test [25], in test [26], in test [7], in test [27] and in test [28] was “yes” in each case. In the test with Protein FAM162A, the “listed as a hit” value is “yes”.

As for “Cytochrome b-c1 complex subunit 6, mitochondrial, P99028”, the “listed as a hit” value in [29] and in test [1] was “yes” throughout.

With “Cytochrome c oxidase subunit 4 isoform 1, mitochondrial, P19783”, the “listed as a hit” value (with ADP/ATP translocase 1; in test [26]; in test [7]; in test [27]; in [16]; in test [30]) was “yes” in each case. Besides, the “listed as a hit” value in test [31] and in test [32] was “yes” each time.

Consider “NADH dehydrogenase [ubiquinone] 1 beta subcomplex subunit 8, mitochondrial, Q9D6J5”, for which, in test [1], the “listed as a hit” value was “yes”.

As for “Cytochrome c1, heme protein, mitochondrial, Q9D0M3”, in test [33], the “listed as a hit” value is on record as “yes”.

On to “Stress-70 protein, mitochondrial, P38647”, for which the “listed as a hit” value in [34] is listed as “yes”.

Regarding Metaxin-2, O88441, the “listed as a hit” value in test [35] is “yes”.

On to MICOS complex subunit Mic60, Q8CAQ8, for which the “listed as a hit” value in [36] is recorded as “yes”.

In the case of “Malate dehydrogenase, mitochondrial, P08249”, the “listed as a hit” value in [37], in [6] and in test [9] was “yes” each time.

Take “Cytochrome b-c1 complex subunit 8, Q9CQ69”: the “listed as a hit” value in [38] and in test [39] was “yes” in each case.

As to Cytochrome c oxidase subunit 6C, Q9CPQ1, the “listed as a hit” value with Protein FAM162A is on record as “yes”.
